IMPase Li inh = qHTS Assay for Identifying the Cell-Membrane Permeable IMPase Inhibitors: Potentiation with Lithium; CHO-M1 cells, IP1 TR-FRET (IP-One), carbachol + lithium; Potency, µM (top dose mostly 59.4 µM), actives largely listed as inhibitors; actives 0.35% (n = 210,000); AID 1457, 2008;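 also: IP1 builds up when IMPase is blocked and the TR-FRET signal falls; nearly all actives have a fitted effect of over 50% in size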
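Readout is a homogeneous TR-FRET IP1 immunoassay (Ex 320, Em 665 and 620), where raised cytosolic IP1 lowers signal. Cells were CHO-M1 treated 30 min at 37C with test compounds plus a little lithium; AC50 values came from Hill-equation fitting.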
IMPase inh = qHTS Assay for Identifying the Cell-Membrane Permeable IMPase Inhibitors; Inositol monophosphatase 1 (Rattus norvegicus), P97697; CHO-M1 cells, IP1 accumulation, HTRF TR-FRET ratio; inhibition (IP1 accumulation), % at 46.1 µM; 120,000 tested, under 10 active; AID 901, 2007; active = well fitted curve in the direction sought with a large enough effect in the signal ratio, not every such curve was filed as active; inconclusive = small, poorly fitted or top-dose-only effect, or a change in a side signal; inactive = no such curve, though single readings can be large or run the other way; the % refers to the signal ratio;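 also: cells stimulated with carbachol in lithium chloride buffer; higher means more IMPase inhibition seen as more IP1 and lower FRET ratio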
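Cellular IMPase inhibition is scored as a rise in cytosolic IP1, detected by competitive TR-FRET between d2-labelled IP1 and a europium anti-IP1 antibody. M1-expressing CHO cells were stimulated with carbachol for 30 min at 37C, with lithium (50 mM LiCl) present in the buffer.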
ALDH1A1 block = qHTS Assay for Inhibitors of Aldehyde Dehydrogenase 1 (ALDH1A1); Aldehyde dehydrogenase 1A1 (Homo sapiens), P00352; Purified ALDH1A1, NADH fluorescence, propionaldehyde substrate; Potency, µM (titrated, usually from 75.3 µM), actives largely listed as inhibitors; actives 7.3% (n = 220,000); active = well fitted inhibition curve with a large enough effect, not every such curve was filed as active; inconclusive = small, poorly fitted or top-dose-only effect, or another doubt; inactive = no such curve, though single readings can be large or run the other way
PNC assembly inh = High Content Assay for Compounds that inhibit the Assembly of the Perinucleolar Compartment. PC3M PTB-GFP, PNC prevalence imaging, 16 h; hits give low values. actives 3.1% (n = 140,000). activity change (PNC), negative = inhibition, % at 10 µM. AID 2417, 2010;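 active = readout at or below -70, meaning at least 70% loss of cells showing the perinucleolar compartment, a nuclear body marking cancer cells; inconclusive = readout between -30 and a set limit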
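PC3M cells stably expressing PTB-GFP, 750–1000 cells/well, treated 16 h at 37 °C with compound (23 nl of library stock), in duplicate. After paraformaldehyde fixation and Hoechst stain, imaged at 20x; PNC prevalence scored by image analysis.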
NPSR antagonist = qHTS Assay for Antagonists of the Neuropeptide S Receptor: cAMP Signal Transduction; actives 1% (n = 220,000); Potency, µM (doses to about 38.3 µM), hits mostly inhibitors; CHO-NPSR cells, cAMP TR-FRET, antagonist mode; also: nearly all actives have a fitted effect of over 50% in size
Target sequence (Q6W5P4 whole entry, looked up): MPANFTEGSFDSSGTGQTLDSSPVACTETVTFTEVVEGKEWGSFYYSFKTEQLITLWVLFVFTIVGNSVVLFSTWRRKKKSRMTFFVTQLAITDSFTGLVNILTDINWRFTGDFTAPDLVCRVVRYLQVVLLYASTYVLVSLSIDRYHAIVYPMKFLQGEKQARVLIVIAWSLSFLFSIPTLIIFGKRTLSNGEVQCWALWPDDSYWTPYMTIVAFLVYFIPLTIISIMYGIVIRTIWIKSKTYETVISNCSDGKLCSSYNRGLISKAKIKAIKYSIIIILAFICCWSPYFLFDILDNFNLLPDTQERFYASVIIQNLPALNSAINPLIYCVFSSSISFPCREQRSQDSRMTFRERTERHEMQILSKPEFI
HPGD inh = qHTS Assay for Inhibitors of HPGD (15-Hydroxyprostaglandin Dehydrogenase); Potency, µM, hits mostly inhibitors; actives 4.3% (n = 150,000); purified HPGD, NADH fluorescence kinetic, PGE2 substrate; 15-hydroxyprostaglandin dehydrogenase [NAD(+)] (Homo sapiens), P15428; active = well fitted inhibition curve with a large enough effect, not every such curve was filed as active; inconclusive = small, poorly fitted or top-dose-only effect, or another doubt; inactive = no such curve, though single readings can be large or run the other way
Target sequence (P15428 whole entry, looked up): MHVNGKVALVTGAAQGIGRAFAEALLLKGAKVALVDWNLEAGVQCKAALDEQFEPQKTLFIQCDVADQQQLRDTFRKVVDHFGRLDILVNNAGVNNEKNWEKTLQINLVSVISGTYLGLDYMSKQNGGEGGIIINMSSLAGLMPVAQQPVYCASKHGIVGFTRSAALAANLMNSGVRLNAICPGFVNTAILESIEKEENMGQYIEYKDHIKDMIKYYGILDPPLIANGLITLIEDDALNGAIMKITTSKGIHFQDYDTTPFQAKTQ
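20 nM HPGD preincubated 15 min at room temperature with compound in 50 mM Tris-HCl pH 8, 0.01% Tween 20. Started with 1 mM NAD+ and 30 uM prostaglandin E2; NADH fluorescence (360/450 nm) read 5 times over 30-s intervals, last minus first.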
Of the large screens only hits and unclear results are named; the others gave an inactive call; ! = not confirmed by another sample. The list is not random: actives were taken first. Their share in the collection is about 11%. Unless noted, calls follow the shape of the dose curve; as a rule, active = well fitted curve in the direction sought with a large enough effect; inconclusive = small, poorly fitted or top-dose-only effect, or another doubt; inactive = no such curve, though single readings can be large; an effect the other way counts as inactive or inconclusive.

O=C(Cc1cccc2ccccc12)Nc1ccc(-c2cc3ccccc3oc2=O)cc1	ALDH1A1 block inconclusive, PNC assembly inh -83, HPGD inh inconclusive
Cc1ccc(-c2nc(NC(=O)CSc3nc(C)nc4sc5c(c34)CCCC5)ns2)cc1	none (no result: IMPase Li inh, ALDH1A1 block, PNC assembly inh, NPSR antagonist, HPGD inh)
COc1ccc(CC(=O)NNC(=O)c2cccs2)cc1	none (no result: IMPase inh)
Cc1ccc(N2C(=O)/C(=C/c3ccco3)SC2=S)cc1	none
Cc1occc1-c1nnc(SCCNCCO)o1	none (no result: IMPase inh, PNC assembly inh, HPGD inh)
O=C(NNc1cc(N2CCOCC2)nc(N2CCOCC2)n1)c1ccc(Cl)cc1Cl	none
Cc1cccc(-n2nnnc2-c2cnccc2C(F)(F)F)c1C	ALDH1A1 block 16µM (no result: IMPase Li inh, IMPase inh, PNC assembly inh, HPGD inh)
CCC(C)(C)NC(=O)CN(Cc1ccccc1Cl)C(=O)CCC(=O)Nc1cc(C)ccn1	ALDH1A1 block 14µM (no result: IMPase inh, PNC assembly inh, HPGD inh)
Cc1ccc(NC(=O)Nc2ccc(Cl)cn2)cc1	none (no result: IMPase inh, PNC assembly inh, HPGD inh)
COc1cc(C(=O)N2CCN(C(=O)COc3ccc4ccccc4c3)CC2)cc(OC)c1OC	ALDH1A1 block inconclusive
COC(=O)c1ccc(Sc2ccccc2NS(=O)(=O)c2ccc(NC(C)=O)cc2)nc1	ALDH1A1 block 11µM, PNC assembly inh inconclusive
CC(C)(C)NC(=O)/C(=C\c1cccnc1)NC(=O)c1ccco1	none (no result: IMPase inh, PNC assembly inh, HPGD inh)
CCOC(=O)C1CCCN(C(=O)c2cc3nc(-c4cccc(OC)c4)cc(C(F)(F)F)n3n2)C1 (configuration not stated)	ALDH1A1 block inconclusive, PNC assembly inh -80, HPGD inh 16µM
CCn1c(-c2ccccc2)c(C(=O)CCl)c2ccccc21	ALDH1A1 block 6.3µM (no result: IMPase inh, PNC assembly inh, HPGD inh)
Cc1nn(C)cc1NC(=O)CCSc1nc(-c2ccco2)cc(C(F)(F)F)n1	ALDH1A1 block inconclusive, PNC assembly inh inconclusive
COC(=O)c1ccc(N2CCN(C(C)=O)CC2)c(NC(=O)COc2ccccc2C)c1	ALDH1A1 block 7.94µM (no result: IMPase inh, PNC assembly inh, HPGD inh)
COCCCN=C(c1ccco1)n1c(=S)nc(-c2ccco2)n(CCCOC)c1=S	ALDH1A1 block 3.55µM, PNC assembly inh inconclusive, NPSR antagonist inconclusive, HPGD inh 28.2µM
O=C(/C(=C/O)N=Nc1ccc(Cl)cc1)c1ccncc1	ALDH1A1 block 10µM, NPSR antagonist inconclusive
O=C(CN1CCCC1)Nc1ccc(Oc2ccc(NC(=O)CN3CCCC3)cc2)cc1	HPGD inh 25µM
Fc1ccc(/C=N/NC(=S)Nc2ccc(Cl)cc2Cl)cc1	none (no result: IMPase Li inh, IMPase inh, ALDH1A1 block, PNC assembly inh, HPGD inh)
COc1ccc(-c2nc3ccccc3c(=O)n2CCOc2ccccc2C)cc1	ALDH1A1 block inconclusive, PNC assembly inh -121.5 (no result: IMPase inh)
Cc1cccc(N(C(=O)Cn2nnc3ccccc32)C(C(=O)NC(C)(C)C)c2ccsc2)c1 (configuration not stated)	PNC assembly inh -94
O=C(COc1ccc([N+](=O)[O-])cc1)Nc1ccc(C(=O)Nc2ccccc2C(=O)O)cc1	ALDH1A1 block 12.6µM (no result: IMPase inh, PNC assembly inh, HPGD inh)
C1CCCNCC1	ALDH1A1 block 22µM (no result: IMPase inh, PNC assembly inh, NPSR antagonist)
CC(=O)c1cccc(NC(=O)c2ccc3c(=O)n4c(nc3c2)CCCCC4)c1	ALDH1A1 block 5µM (no result: IMPase inh, PNC assembly inh, HPGD inh)
CCOc1ccc(NC(=O)CN2CCN(CC(=O)Nc3ccc(F)c(F)c3)CC2)cc1	ALDH1A1 block 4µM, PNC assembly inh inconclusive
COCCCNC(=O)C1CC(=O)N(CCc2ccc(OC)c(OC)c2)C1 (configuration not stated)	none
O=C(NCc1ccc(OC(F)(F)F)cc1)C1CC(c2ccccc2[N+](=O)[O-])=NO1 (configuration not stated)	none
CC1CCCN(CCC(=O)c2ccc(Br)cc2)C1 (configuration not stated)	ALDH1A1 block 0.13µM, HPGD inh 4µM
CCc1ccc(N2CC(C(=O)N/N=C/c3cccc([N+](=O)[O-])c3)CC2=O)cc1 (configuration not stated)	none
CCN(CC)C(=O)c1sc(NC(=O)c2ccc(C)c([N+](=O)[O-])c2)c(C#N)c1C	PNC assembly inh inconclusive, HPGD inh 28µM
COc1ccc2c(c1OC)CN(C)CCc1cc3c(cc1C(O)C2)OCO3 (configuration not stated)	ALDH1A1 block inconclusive
O=C(Nc1ccccc1C(=O)O)c1cncc(Br)c1	ALDH1A1 block 14.1µM
Cc1cccc(-c2nc(CSCC(=O)NCCCN3CCOCC3)c(C)o2)c1	none
O=C(O)c1ccccc1-c1oc2cc(O)ccc2c(=O)c1Oc1ccccc1	ALDH1A1 block 20µM, HPGD inh inconclusive (no result: IMPase inh, PNC assembly inh, NPSR antagonist)
O/N=C1/C2C3CC4C5C3C1C5C1(OCCO1)C42 (configuration not stated)	none
COc1ccc(-c2nc(N)c3ncn([C@H]4O[C@@H](CO)[C@@H](O)[C@@H]4O)c3n2)cc1	none (no result: IMPase inh, PNC assembly inh, NPSR antagonist)
COc1cccc(Cn2c(=O)c(-c3ccc(F)cc3)nc3cnc(N4CCOCC4)nc32)c1	ALDH1A1 block inconclusive (no result: IMPase inh, PNC assembly inh, NPSR antagonist, HPGD inh)
Nc1ccc2c(c1)sc1ccccc12	ALDH1A1 block inconclusive, HPGD inh inconclusive (no result: IMPase inh)
N#Cc1c(-n2cccc2/C=N/O)sc2c1CCCC2	PNC assembly inh inconclusive
O=C1C2C3C=CC(C3)C2C(=O)N1/N=C/c1cn(Cc2ccc(F)cc2)c2ccccc12 (configuration not stated)	ALDH1A1 block 25.1µM
Cc1cnc(NC(=O)Cc2c[nH]c3ccccc23)s1	ALDH1A1 block 25µM (no result: IMPase Li inh, HPGD inh)
COc1cccc(NC(=O)Cn2c(CCC(=O)O)ccc2-c2ccc(Cl)cc2)c1	ALDH1A1 block 25µM (no result: IMPase inh, PNC assembly inh, HPGD inh)
CCOCCCNC(=O)CN1C(=O)CSc2cc(S(=O)(=O)N3CCCCCC3)ccc21	IMPase inh inconclusive, ALDH1A1 block 10µM (no result: IMPase Li inh, HPGD inh)
O=C(CSc1nnc(COc2cccc3cccnc23)o1)N1CCc2ccccc21	ALDH1A1 block 14.1µM, PNC assembly inh inconclusive, NPSR antagonist inconclusive
CC(=O)OCC(=O)Nc1ccc(Br)c(C)c1	none (no result: IMPase inh, PNC assembly inh, HPGD inh)
O=C(c1ccco1)N1CCn2cccc2C1c1ccccc1 (configuration not stated)	ALDH1A1 block 1.3µM (no result: IMPase inh, PNC assembly inh, HPGD inh)

Compound activity from PubChem.
